We go through 15 compounds from PubChem BioAssay (NCI).

SMILES strings stand for the structures. Compounds without any hit were thinned out: in the full panel of roughly 83,000, 20% have a hit.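 Negative percent growth values reflect cell death: -40 means 40% of the cells present at the start died, and -100 means all died.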 Unmarked numbers belong to inactive results. Calls of active or inactive are those of the source. The calls were made as follows: active = growth percent below 10; inactive = the rest.

Among the test systems are SR leukemia; OVCAR-8 ovarian; OVCAR-5 ovarian; OVCAR-4 ovarian; IGROV1 ovarian; OVCAR-3 ovarian; HS 578T breast; NCI/ADR-RES ovarian; SK-OV-3 ovarian.
Common to all, as to test: NCI-60 one-dose screen, 48 h (100 = growth as untreated, 0 = no growth, -100 = all killed)
Common to all, as to conditions: 10 µM unless noted

Regarding `N=C(N)c1ccc(-c2ccc(-c3cncc4ccccc34)s2)cc1F`, the growth in the assay on SR leukemia is -3.96% (active); with OVCAR-8 ovarian, -51.6% (active); with OVCAR-5 ovarian, -94.7% (active); with OVCAR-4 ovarian, -78.6% (active); in the assay on IGROV1 ovarian, -87.5% (active); in the assay on OVCAR-3 ovarian it was -91.6% (active). Moreover, the values for the growth with HS 578T breast and in the assay on NCI/ADR-RES ovarian were 88.9% and 1.93% (active), respectively.
With `COc1ccc(-c2cc(-c3ccccc3)nc(SCCCC(=O)NO)n2)cc1OC`, the growth in the assay with SR leukemia was 4.39% (active); in the assay with OVCAR-8 ovarian it was 5.05% (active); in the assay on OVCAR-5 ovarian, 11%; in the assay on OVCAR-4 ovarian, 6.41% (active); in the assay on SK-OV-3 ovarian, -0.339% (active); in the assay with IGROV1 ovarian, 15.6%. The results for the growth in the assay with OVCAR-3 ovarian, with HS 578T breast and in the assay with NCI/ADR-RES ovarian were -22.7% (active), 18% and -12.3% (active), respectively.
Consider `c1cc(C2=N[C@@H]3c4ccccc4C[C@@H]3O2)nc(C2=N[C@@H]3c4ccccc4C[C@@H]3O2)c1`, for which the growth with SR leukemia is 101%; with OVCAR-8 ovarian it was 106%; with OVCAR-5 ovarian, 98.3%; in the assay on OVCAR-4 ovarian, 99.6%; with SK-OV-3 ovarian it was 117%; in the assay on IGROV1 ovarian it was 104%. In addition, the growth was 109% in the assay with OVCAR-3 ovarian, 98.2% in the assay on HS 578T breast and 98.7% in the assay with NCI/ADR-RES ovarian.
Turning to `C=C1CCC2C3(C)COC(C)(C)OC3CCC2(C)C1C/C=C1/C(=O)OCC1Oc1ccccc1OC` (stereo not given), the growth in the assay on SR leukemia is 28.9%; in the assay with OVCAR-8 ovarian it was 81.1%; in the assay on OVCAR-5 ovarian, 101%; with OVCAR-4 ovarian, 60.7%; in the assay on SK-OV-3 ovarian, 114%; with IGROV1 ovarian, 76.2%. Also, the growth with OVCAR-3 ovarian is 31.3%; with HS 578T breast it was 113%; in the assay with NCI/ADR-RES ovarian, 85.6%.
With `CCCN=C1NC(=O)/C(=C/c2nc(-c3ccc(OC)cc3)n3ccccc23)S1`, the growth in the assay with SR leukemia is 62.5%; in the assay on OVCAR-8 ovarian, 86.7%; in the assay with OVCAR-5 ovarian, 104%; in the assay with OVCAR-4 ovarian, 87.5%; in the assay with SK-OV-3 ovarian, 98.1%; with IGROV1 ovarian, 94%. The growth was 61.9% with OVCAR-3 ovarian, -8.63% (active) in the assay on HS 578T breast and 83.6% with NCI/ADR-RES ovarian.
In the case of `CC12CCC3C4(C)COC(c5ccccc5Cl)OC4CCC3(C)C1CC(C1=CCOC1=O)O2` (stereo not given), the growth with SR leukemia was 28%; in the assay with OVCAR-8 ovarian, 65.1%; in the assay with OVCAR-5 ovarian, 91.3%; in the assay on OVCAR-4 ovarian, 31.2%; in the assay with SK-OV-3 ovarian, 94.5%; in the assay on IGROV1 ovarian, 82.9%. Besides, the values for the growth in the assay with OVCAR-3 ovarian, in the assay on HS 578T breast and in the assay on NCI/ADR-RES ovarian were 64.4%, 76.1% and 63.2%, respectively.
Consider `C=C1C(=O)O[C@H]2[C@H]1CC/C(Cn1cc(CNC(=O)c3cc4ccccc4[nH]3)nn1)=C\CC[C@@]1(C)O[C@@H]21`, for which the growth in the assay on SR leukemia is 4.37% (active); with OVCAR-8 ovarian it was 44.8%; in the assay on OVCAR-5 ovarian it was 110%; with OVCAR-4 ovarian, 83%; with SK-OV-3 ovarian, 106%; in the assay on IGROV1 ovarian, 71%. The growth with OVCAR-3 ovarian is 3.43% (active); in the assay with HS 578T breast, 99.9%; in the assay on NCI/ADR-RES ovarian it was 101%.
On to `O=C(NCCCNc1nccc(-n2ccc3cccnc32)n1)c1c(F)cccc1F`, for which the growth with SR leukemia was 99.2%; in the assay on OVCAR-8 ovarian it was 107%; in the assay on OVCAR-5 ovarian, 98.9%; with OVCAR-4 ovarian, 94.9%; in the assay with SK-OV-3 ovarian, 116%; in the assay on IGROV1 ovarian, 97.6%. The growth is 109% in the assay on OVCAR-3 ovarian, 103% in the assay on HS 578T breast and 99.4% in the assay on NCI/ADR-RES ovarian.
For `Cc1[nH]c2ccc(F)cc2c1CCNC(=O)C1CCN(C(=O)c2ccccc2)C1` (stereo not given), the growth is 96.3% [25 µM] in the assay with SR leukemia; 101% [25 µM] in the assay with OVCAR-8 ovarian; 81.8% [25 µM] in the assay with OVCAR-5 ovarian; 85.5% [25 µM] with OVCAR-4 ovarian; 90.4% [25 µM] with IGROV1 ovarian; 101% [25 µM] with OVCAR-3 ovarian. Also, the growth with HS 578T breast is 90.9% [25 µM]; in the assay with NCI/ADR-RES ovarian it was 97.6% [25 µM].
For `COc1ccc(-c2nc(SCCC(C)C)nc(Nc3ccc(F)c(Cl)c3)c2C#N)cc1`, the growth in the assay with SR leukemia is 57.3%; with OVCAR-8 ovarian, 65.8%; in the assay with OVCAR-5 ovarian, 102%; with OVCAR-4 ovarian, -43.1% (active); with SK-OV-3 ovarian, 96%; in the assay on IGROV1 ovarian, 60.3%. Besides, the results for the growth in the assay on OVCAR-3 ovarian, in the assay on HS 578T breast and in the assay with NCI/ADR-RES ovarian were 57.3%, 65% and 81.4%, respectively.
As for `COc1ccc(-c2ccc(-c3ccc(-c4ccc(C(=N)N)cc4)s3)s2)cc1OC`, the growth was 6.75% (active) in the assay on SR leukemia; 101% with OVCAR-8 ovarian; -12.2% (active) with OVCAR-5 ovarian; -53.2% (active) with OVCAR-4 ovarian; 15.7% with IGROV1 ovarian; -64.9% (active) in the assay with OVCAR-3 ovarian. In addition, the growth with HS 578T breast was 89.6%; in the assay with NCI/ADR-RES ovarian, 84%.
As for `C1=Cc2ccccc2N(c2nnc(-c3ccccc3)o2)c2ccccc21`, the growth was 32.3% with SR leukemia; 95.4% in the assay with OVCAR-8 ovarian; 98.2% with OVCAR-5 ovarian; 114% in the assay with SK-OV-3 ovarian; 92.9% in the assay on IGROV1 ovarian; 107% in the assay with OVCAR-3 ovarian. Moreover, the growth with HS 578T breast is 102%; in the assay on NCI/ADR-RES ovarian it was 92.2%.
Consider `CC(C)c1ccc2occ(C=C3C(=O)NC(=O)NC3=O)c(=O)c2c1`, for which the growth in the assay on SR leukemia is 73.1%; in the assay with OVCAR-8 ovarian, 80.1%; in the assay with OVCAR-5 ovarian it was 123%; in the assay with OVCAR-4 ovarian, 89.1%; in the assay with SK-OV-3 ovarian it was 109%; in the assay with IGROV1 ovarian it was 120%. For the same compound, the growth in the assay with OVCAR-3 ovarian is 95.6%; with HS 578T breast it was 111%; in the assay with NCI/ADR-RES ovarian, 90.1%.
For the compound `c1ccc(-c2nc(N3CCNCC3)c3nc(-c4ccccc4)oc3n2)cc1`, the growth with SR leukemia was 0.501% (active); in the assay with OVCAR-8 ovarian it was -30.5% (active); in the assay with OVCAR-5 ovarian, -1.51% (active); in the assay with OVCAR-4 ovarian it was -65.1% (active); in the assay with IGROV1 ovarian, -83.6% (active); in the assay with OVCAR-3 ovarian, -90.6% (active). Also, the growth in the assay with HS 578T breast was 88.9%; with NCI/ADR-RES ovarian, -69.2% (active).
In the case of `Cc1ccc(S(=O)(=O)NCCCNc2cc(-c3cn(C(C)(C)C)nc3-c3cccc(O)c3)ccn2)cc1`, the growth in the assay on SR leukemia is 40.6%; in the assay on OVCAR-8 ovarian, 71.9%; in the assay on OVCAR-5 ovarian, 78.5%; in the assay with OVCAR-4 ovarian it was 56%; in the assay on SK-OV-3 ovarian it was 85.7%; in the assay on IGROV1 ovarian, 61.7%. Moreover, the growth is 74.6% in the assay with OVCAR-3 ovarian, 60% in the assay on HS 578T breast and 72.4% in the assay with NCI/ADR-RES ovarian.
